The results in this text go back to PubChem BioAssay (NCATS).

Calls of active or inactive are those of the source. No stated cut-off is given here; in the data, active means potency below about 10 µM; inactive means the rest.
Potency means the concentration at half of the fitted maximal effect.

Lysosomal acid glucosylceramidase (Homo sapiens), sequence (P04062 whole entry, looked up): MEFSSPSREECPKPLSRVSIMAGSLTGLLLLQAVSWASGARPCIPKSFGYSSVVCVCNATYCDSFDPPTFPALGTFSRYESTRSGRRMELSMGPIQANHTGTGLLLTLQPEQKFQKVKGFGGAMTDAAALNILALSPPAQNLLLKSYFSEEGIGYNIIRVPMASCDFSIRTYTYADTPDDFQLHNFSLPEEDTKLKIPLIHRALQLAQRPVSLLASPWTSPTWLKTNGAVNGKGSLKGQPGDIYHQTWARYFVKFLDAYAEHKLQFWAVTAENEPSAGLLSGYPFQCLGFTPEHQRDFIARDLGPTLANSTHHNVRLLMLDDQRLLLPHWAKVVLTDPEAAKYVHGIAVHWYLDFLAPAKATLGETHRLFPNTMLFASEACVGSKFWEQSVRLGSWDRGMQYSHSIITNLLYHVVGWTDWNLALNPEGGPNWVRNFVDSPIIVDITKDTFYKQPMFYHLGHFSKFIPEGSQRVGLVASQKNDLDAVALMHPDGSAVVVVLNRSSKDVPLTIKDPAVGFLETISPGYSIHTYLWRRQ

This assay addresses Lysosomal acid glucosylceramidase (Homo sapiens) (UniProt P04062). The experiment in a line: Glucocerebrosidase-p2 (AID 348). As to conditions: purified GBA, blue fluorogenic substrate, 40 min. From the text:
Beta-glucocerebrosidase catalyzes the hydrolysis of beta-glucocerebroside to glucose and ceramide. The inherited deficiency of beta-glucocerebrosidase results in Gaucher disease, which is characterized by a wide variety of symptoms including hepatosplenomegaly, anemia, thrombocytopenia, bony lesions and bone marrow infiltration with characteristic storage cells, known as Gaucher cells. There are also forms of the disorder affecting the central nervous system. Patients with the same genotypes can manifest with diverse clinical presentations and it is believed that improper folding and trafficking of beta-glucocerbrosidase may contribute to the phenotypes observed.
Low molecular weight molecules, acting as chaperones, may potentially restore trafficking of misfolded beta-glucocerebrosidase from the endoplasmic reticulum to the lysosomes, thereby enhancing functional lysosomal beta-glucocerebrosidase activity.
Using normal beta-glucocerebrosidase, an assay was developed to screen for small molecule inhibitors that could potentially act as molecular chaperones on the mutant forms [developed with NIH investigator Dr. Ellen Sidransky#s laboratory]. Two pro-fluorescent substrates were chosen for two screens against a small molecule library. One beta-glucocerebrosidase assay used Resorufin beta-D-Glucopyranoside (Marker Gene Technology Inc.), generating a red fluorescent product. The second assay used […] fluorescent product. The Km for the Resorufin beta-D-Glucopyranoside and Fluorescein di-beta-D-Glucopyranoside were determined to be 71.2 uM and 855 uM, respectively. The IC50 values of Conduritol B Epoxide, a known glucocerebrosidase inhibitor, were determined to be 87.5 uM and 117 uM, respectively. The use of two difference pro-fluorescent substrates in the screens helped to eliminate false positives. All compounds were screened in a titration series resulting in AC50s (e.g., IC50s or EC50s). Data normalization and AC50 calculations were accomplished using GeneData software.
NCGC Assay Protocol Summary
Both enzyme and substrate were diluted in buffer composed of 50mM citric acid/KH2PO4, 10mM sodium taurocholate and 0.01% tween-20 at pH 5.9. The final concentration of the enzyme was 0.2 nM in both assays. The compound library was titrated in 7 to 15 concentrations for the primary screens with a final concentration ranging from 0.6 nM to 50 uM. This particular assay protocol is for the "blue" substrate, and it was performed in 1536-well plate format as follows:
Blue fluorescence substrate assay:
1 uL substrate (final concentration of 80 uM)
Incubate at room temperature (RT) for 40 minutes
3 uL stop solution (1 M NaOH and 1 M glycine in water)
Read the plate in Viewlux plate reader (Ex=365(10) and Em=440(10)).
Regarding `NCCSc1nc(-c2ccccc2)c(-c2ccccc2)o1`, the Potency was > 11.4 µM (inactive).

For the molecule `Nc1c(S(=O)(=O)O)cc(Nc2cccc(S(N)(=O)=O)c2)c2c1C(=O)c1ccccc1C2=O`, the Potency is > 11.4 µM (inactive).

`NS(=O)(=O)c1ccc(N=Nc2nc3[nH]cnc(=S)c3[nH]2)cc1`: the Potency was > 11.4 µM (inactive).

As for `CN(C)Cc1nsc(N(C)C)n1`, the Potency is > 11.4 µM (inactive).

Consider `Cc1cc(C(=O)CSC(=S)SC(C)(C)C)ccc1Cl`, for which the Potency was > 11.4 µM (inactive).

`O=C(O)Cc1[nH]cnc1C(=O)O`: the Potency was > 11.4 µM (inactive).

As to `Cn1c(=O)c2[nH]c(COCc3nc4c([nH]3)c(=O)n(C)c(=O)n4C)nc2n(C)c1=O`, the Potency was > 11.4 µM (inactive).

For `Cn1c(=O)c2[nH]c(/N=N\N3CCN(CCO)CC3)nc2n(C)c1=O`, the Potency is > 11.4 µM (inactive).

For `O=C(O)c1cc(-c2ccc(-c3ccc(-c4cc(C(=O)O)c5cc(Cl)ccc5n4)cc3)cc2)nc2ccc(Cl)cc12`, the Potency is > 11.4 µM (inactive).

Consider `Cn1c(=O)c2[nH]c(CCS)nc2n(C)c1=O`, for which the Potency is > 11.4 µM (inactive).

Regarding `NC(N)=N/N=C(/c1ccccc1)c1ccc(O)cc1O`, the Potency is > 11.4 µM (inactive).

On to `CN1CCN(c2ncc3nc(-c4cccs4)c(=O)n(C[C@H]4CCCO4)c3n2)CC1`, for which the Potency is > 11.4 µM (inactive).

Consider `O=S(=O)(O)n1ccnc1` (tested in a mixture with another compound), for which the Potency was > 11.4 µM (inactive).

For `COc1cc2nncc(SCc3ccc(Cl)c(Cl)c3)c2cc1OC`, the Potency is > 11.4 µM (inactive).

For the molecule `CN1CCN(c2ccncc2S(=O)(=O)N2CCN(C)CC2)CC1`, the Potency is > 11.4 µM (inactive).

Turning to `Cc1cc(Nc2ccc(N=Nc3ccc(O)c4ncccc34)cc2)nc(C)n1`, the Potency was > 11.4 µM (inactive).

In the case of `O=C(O)[C@@H]1[C@@H](C(=O)NCc2ccncc2)[C@@H]2C=C[C@@H]1O2`, the Potency was > 11.4 µM (inactive).

Regarding `Oc1c(Cl)cc(C(c2cc(Cl)c(O)c(Cl)c2)C(c2cc(Cl)c(O)c(Cl)c2)c2cc(Cl)c(O)c(Cl)c2)cc1Cl`, the Potency was 5.75 µM (active).

As to `NCCNS(=O)(=O)c1ccc(N)cc1`, the Potency was > 11.4 µM (inactive).

Turning to `c1ccc(C[n+]2cccc(-c3cc4ccccc4[nH]3)c2)cc1`, the Potency is > 11.4 µM (inactive).

On to `CN(C)CCOC(=O)c1ccc(N)cc1`, for which the Potency is > 11.4 µM (inactive).

`C[C@@]12CC[C@@H]3[C@H](CCC4=CC(=O)CC[C@]43C)[C@@H]1CC[C@@H]2C(=O)COS(=O)(=O)c1ccc(Br)cc1`: the Potency was > 11.4 µM (inactive).

As for `NS(=O)(=O)c1ccc(NCc2nc3ccccc3[nH]2)cc1`, the Potency is > 11.4 µM (inactive).

For the molecule `CC(C)(C)C1CCC2(CC1)CCN(CCCN1CCOCC1)CC2`, the Potency is > 11.4 µM (inactive).

Regarding `N#C[C@H]1CN[C@H](N)N[C@@H]1N`, the Potency was > 11.4 µM (inactive).

For `O=S(=O)(O)c1ccc(N=Nc2ccc3c(S(=O)(=O)O)cccc3c2O)c2ccccc12`, the Potency was > 11.4 µM (inactive).

Turning to `NCC(=O)Nc1ccc(Cl)cc1C(=O)c1ccc[nH]1`, the Potency is > 11.4 µM (inactive).

As to `O=C(O)[C@@H](S)[C@H](S)C(=O)O`, the Potency is > 11.4 µM (inactive).

In the case of `O=[N+]([O-])c1ccc2c(c1)Cc1cc(N=Cc3ccc4c(c3)OCO4)ccc1-2`, the Potency is > 11.4 µM (inactive).

In the case of `c1ccc(-c2cnc(-c3ccc(-c4ncc(-c5ccccc5)o4)cc3)o2)cc1`, the Potency is > 11.4 µM (inactive).

In the case of `O=[N+]([O-])c1ccc2c(c1)S(=O)c1ccccc1-2` (stereo not given), the Potency was > 11.4 µM (inactive).

Regarding `C[C@@H](N1CCOCC1)[C@@](O)(c1ccccc1)c1ccccn1`, the Potency was > 11.4 µM (inactive).

Regarding `COc1cc(O)c2c(O)c3c(c4c2c1[C@@]1(C4)C(C)=CCCC1(C)C)[C@H](O)[C@@]1(O)CC(=O)C(C(N)=O)=C(O)[C@]1(O)C3=O`, the Potency is > 11.4 µM (inactive).

For the molecule `O=C(Nc1ccc(Nc2ccc3c(c2)C(=O)c2ccccc2C3=O)c2c1C(=O)c1ccccc1C2=O)c1ccccc1`, the Potency is > 11.4 µM (inactive).

In the case of `O=C(O)C(=Cc1ccc(-c2ccccc2)cc1)C(=O)O`, the Potency was > 11.4 µM (inactive).

As for `COc1cccc(Nc2ncc3ncc(=O)n(C4CC4)c3n2)c1`, the Potency was > 11.4 µM (inactive).

As for `CN(C)CCCNc1cc(O)c2c(c1O)C(=O)c1ccccc1C2=O`, the Potency was > 11.4 µM (inactive).

For the molecule `Oc1c([C@H](Nc2ccccn2)c2ccccc2)ccc2cccnc12`, the Potency is > 11.4 µM (inactive).

`Cc1noc(NC(=O)Nc2ccccc2F)c1C#N`: the Potency was > 11.4 µM (inactive).

With `Nc1ccccc1S[C@@H](C[N+](=O)[O-])c1ccc2c(c1)OCO2`, the Potency is > 11.4 µM (inactive).
